What was measured:
Assay in all cases: log2 ratio of Biotin-Ahx-Ub-VS probe labelling (fragment/DMSO); higher = less target engagement (more negative = stronger competition), active = hit call of the paper (q ≤ 0.05, log2 ratio ≤ -1)
Conditions in all cases: compound concentration: 200 uM; treatment time: 3 h
USP34 = USP34 (UniProt Q70CQ2)
Outline: (§1)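 Fragment (200 µM) or vehicle was incubated for 3 h with triplicate HEK293T lysate samples of 495 µg, which were then treated with Biotin-Ahx-Ub-VS at 0.5 µM final for 1 h. Labelled DUBs were enriched on NeutrAvidin, digested with LysC and trypsin, and analysed by diaPASEF LC-MS/MS. Values are average log2 fragment/vehicle ratios from an unpaired t-test on global-median-normalised Spectronaut label-free quantities, using proteins with ≥2 unique peptides.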

USP36 = target: T1, USP36 (UniProt Q9P275)
T1 sequence (whole entry): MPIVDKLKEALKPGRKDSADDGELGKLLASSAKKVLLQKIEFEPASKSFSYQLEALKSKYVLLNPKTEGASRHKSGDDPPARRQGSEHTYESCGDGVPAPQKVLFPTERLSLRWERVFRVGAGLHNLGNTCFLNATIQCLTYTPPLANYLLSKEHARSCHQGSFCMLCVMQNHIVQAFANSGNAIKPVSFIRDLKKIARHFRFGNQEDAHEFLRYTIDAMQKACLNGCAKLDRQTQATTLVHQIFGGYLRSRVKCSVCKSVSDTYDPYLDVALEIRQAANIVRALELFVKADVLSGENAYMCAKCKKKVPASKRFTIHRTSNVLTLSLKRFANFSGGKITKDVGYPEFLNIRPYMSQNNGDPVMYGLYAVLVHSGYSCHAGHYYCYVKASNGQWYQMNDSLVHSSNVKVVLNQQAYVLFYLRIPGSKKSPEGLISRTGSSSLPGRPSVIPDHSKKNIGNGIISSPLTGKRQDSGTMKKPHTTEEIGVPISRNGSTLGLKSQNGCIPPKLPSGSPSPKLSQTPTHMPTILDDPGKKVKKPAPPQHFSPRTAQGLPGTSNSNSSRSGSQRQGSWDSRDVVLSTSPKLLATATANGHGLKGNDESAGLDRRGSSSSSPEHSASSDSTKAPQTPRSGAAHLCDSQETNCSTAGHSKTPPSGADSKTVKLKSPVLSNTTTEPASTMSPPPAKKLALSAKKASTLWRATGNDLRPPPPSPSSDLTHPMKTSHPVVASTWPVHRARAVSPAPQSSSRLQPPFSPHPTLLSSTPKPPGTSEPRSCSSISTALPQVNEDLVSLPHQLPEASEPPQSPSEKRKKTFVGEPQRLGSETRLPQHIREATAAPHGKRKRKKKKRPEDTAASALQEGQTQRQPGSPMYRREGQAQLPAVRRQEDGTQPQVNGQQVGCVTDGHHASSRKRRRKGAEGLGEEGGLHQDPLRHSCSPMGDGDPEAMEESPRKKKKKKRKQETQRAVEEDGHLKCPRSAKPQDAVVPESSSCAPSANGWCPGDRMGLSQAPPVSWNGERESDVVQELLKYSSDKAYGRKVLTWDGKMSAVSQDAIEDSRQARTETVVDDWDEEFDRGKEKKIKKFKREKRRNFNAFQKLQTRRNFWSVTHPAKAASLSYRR
Outline: as §1

USP38 = target: T2, USP38 (UniProt Q8NB14)
T2 sequence (whole entry): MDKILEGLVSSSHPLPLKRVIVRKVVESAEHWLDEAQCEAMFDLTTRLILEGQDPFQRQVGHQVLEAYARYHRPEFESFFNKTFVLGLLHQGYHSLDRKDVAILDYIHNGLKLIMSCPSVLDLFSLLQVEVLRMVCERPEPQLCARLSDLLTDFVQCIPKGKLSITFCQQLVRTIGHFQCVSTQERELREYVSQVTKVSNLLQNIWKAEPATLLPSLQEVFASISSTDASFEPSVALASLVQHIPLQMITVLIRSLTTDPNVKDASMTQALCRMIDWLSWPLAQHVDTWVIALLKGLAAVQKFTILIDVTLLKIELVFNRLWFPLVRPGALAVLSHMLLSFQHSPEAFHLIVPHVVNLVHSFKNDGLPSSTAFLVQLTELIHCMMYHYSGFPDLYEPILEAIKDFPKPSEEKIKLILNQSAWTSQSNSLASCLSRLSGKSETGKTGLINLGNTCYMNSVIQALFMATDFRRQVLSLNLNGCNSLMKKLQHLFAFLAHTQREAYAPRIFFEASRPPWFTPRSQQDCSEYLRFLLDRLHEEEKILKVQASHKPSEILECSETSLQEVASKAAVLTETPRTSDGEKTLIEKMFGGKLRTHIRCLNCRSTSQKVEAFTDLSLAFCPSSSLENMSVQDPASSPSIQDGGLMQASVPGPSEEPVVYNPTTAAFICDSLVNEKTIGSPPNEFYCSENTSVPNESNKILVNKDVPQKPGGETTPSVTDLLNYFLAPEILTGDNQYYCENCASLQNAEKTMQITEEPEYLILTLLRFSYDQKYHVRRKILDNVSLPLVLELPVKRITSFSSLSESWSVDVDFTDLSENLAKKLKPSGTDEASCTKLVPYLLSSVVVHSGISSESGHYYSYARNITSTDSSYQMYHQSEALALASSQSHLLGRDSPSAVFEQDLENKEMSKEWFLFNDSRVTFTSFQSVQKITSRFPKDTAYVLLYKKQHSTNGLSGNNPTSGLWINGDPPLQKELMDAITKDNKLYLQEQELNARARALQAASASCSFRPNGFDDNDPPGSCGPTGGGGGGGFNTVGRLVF
Outline: as §1

USP39 = target: T3, USP39 (UniProt Q53GS9)
T3 sequence (whole entry): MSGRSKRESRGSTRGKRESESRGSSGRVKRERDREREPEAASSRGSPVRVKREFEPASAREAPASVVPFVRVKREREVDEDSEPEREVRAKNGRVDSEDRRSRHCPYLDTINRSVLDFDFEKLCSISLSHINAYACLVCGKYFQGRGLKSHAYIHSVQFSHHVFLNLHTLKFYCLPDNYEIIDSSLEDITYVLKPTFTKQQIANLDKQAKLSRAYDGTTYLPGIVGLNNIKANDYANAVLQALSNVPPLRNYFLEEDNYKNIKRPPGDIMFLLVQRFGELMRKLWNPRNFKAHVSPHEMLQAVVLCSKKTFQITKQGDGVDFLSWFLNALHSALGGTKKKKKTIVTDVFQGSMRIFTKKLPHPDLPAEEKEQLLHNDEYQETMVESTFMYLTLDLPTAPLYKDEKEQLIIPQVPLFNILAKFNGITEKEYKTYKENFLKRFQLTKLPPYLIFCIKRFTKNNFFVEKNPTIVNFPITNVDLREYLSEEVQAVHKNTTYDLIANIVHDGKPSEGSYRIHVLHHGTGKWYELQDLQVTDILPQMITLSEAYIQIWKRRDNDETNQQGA
Outline: as §1

USP4 = target: T4, USP4 (UniProt Q13107)
T4 sequence (whole entry): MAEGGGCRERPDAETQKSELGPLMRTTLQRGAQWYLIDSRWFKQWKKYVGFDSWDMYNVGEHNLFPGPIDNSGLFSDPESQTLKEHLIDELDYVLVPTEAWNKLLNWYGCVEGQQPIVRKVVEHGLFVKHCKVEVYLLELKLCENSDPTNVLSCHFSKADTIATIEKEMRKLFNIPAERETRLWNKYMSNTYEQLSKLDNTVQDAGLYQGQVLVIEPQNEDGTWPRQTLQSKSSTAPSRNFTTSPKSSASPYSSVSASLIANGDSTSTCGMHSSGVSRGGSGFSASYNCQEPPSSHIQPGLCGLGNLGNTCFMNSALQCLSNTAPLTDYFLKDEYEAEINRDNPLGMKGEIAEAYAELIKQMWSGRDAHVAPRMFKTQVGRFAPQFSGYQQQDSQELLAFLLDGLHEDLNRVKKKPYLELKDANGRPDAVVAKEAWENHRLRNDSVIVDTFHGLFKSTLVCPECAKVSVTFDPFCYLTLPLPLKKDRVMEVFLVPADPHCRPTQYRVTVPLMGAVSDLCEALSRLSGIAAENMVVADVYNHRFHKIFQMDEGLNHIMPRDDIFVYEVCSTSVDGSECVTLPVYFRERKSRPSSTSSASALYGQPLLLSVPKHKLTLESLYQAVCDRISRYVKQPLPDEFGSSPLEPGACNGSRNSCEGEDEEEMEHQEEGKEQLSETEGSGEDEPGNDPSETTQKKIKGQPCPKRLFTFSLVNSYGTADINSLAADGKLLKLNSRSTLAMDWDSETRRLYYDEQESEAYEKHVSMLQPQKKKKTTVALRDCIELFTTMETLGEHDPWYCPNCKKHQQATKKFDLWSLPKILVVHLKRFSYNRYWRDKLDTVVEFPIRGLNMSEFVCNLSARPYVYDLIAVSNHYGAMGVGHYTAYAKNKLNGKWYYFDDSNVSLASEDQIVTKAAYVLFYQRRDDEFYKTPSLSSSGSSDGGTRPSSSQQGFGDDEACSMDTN
Outline: as §1

Measured: log2 ratio of Biotin-Ahx-Ub-VS probe labelling

Chain of USP34 (Q70CQ2 whole entry, the tested form may be a part): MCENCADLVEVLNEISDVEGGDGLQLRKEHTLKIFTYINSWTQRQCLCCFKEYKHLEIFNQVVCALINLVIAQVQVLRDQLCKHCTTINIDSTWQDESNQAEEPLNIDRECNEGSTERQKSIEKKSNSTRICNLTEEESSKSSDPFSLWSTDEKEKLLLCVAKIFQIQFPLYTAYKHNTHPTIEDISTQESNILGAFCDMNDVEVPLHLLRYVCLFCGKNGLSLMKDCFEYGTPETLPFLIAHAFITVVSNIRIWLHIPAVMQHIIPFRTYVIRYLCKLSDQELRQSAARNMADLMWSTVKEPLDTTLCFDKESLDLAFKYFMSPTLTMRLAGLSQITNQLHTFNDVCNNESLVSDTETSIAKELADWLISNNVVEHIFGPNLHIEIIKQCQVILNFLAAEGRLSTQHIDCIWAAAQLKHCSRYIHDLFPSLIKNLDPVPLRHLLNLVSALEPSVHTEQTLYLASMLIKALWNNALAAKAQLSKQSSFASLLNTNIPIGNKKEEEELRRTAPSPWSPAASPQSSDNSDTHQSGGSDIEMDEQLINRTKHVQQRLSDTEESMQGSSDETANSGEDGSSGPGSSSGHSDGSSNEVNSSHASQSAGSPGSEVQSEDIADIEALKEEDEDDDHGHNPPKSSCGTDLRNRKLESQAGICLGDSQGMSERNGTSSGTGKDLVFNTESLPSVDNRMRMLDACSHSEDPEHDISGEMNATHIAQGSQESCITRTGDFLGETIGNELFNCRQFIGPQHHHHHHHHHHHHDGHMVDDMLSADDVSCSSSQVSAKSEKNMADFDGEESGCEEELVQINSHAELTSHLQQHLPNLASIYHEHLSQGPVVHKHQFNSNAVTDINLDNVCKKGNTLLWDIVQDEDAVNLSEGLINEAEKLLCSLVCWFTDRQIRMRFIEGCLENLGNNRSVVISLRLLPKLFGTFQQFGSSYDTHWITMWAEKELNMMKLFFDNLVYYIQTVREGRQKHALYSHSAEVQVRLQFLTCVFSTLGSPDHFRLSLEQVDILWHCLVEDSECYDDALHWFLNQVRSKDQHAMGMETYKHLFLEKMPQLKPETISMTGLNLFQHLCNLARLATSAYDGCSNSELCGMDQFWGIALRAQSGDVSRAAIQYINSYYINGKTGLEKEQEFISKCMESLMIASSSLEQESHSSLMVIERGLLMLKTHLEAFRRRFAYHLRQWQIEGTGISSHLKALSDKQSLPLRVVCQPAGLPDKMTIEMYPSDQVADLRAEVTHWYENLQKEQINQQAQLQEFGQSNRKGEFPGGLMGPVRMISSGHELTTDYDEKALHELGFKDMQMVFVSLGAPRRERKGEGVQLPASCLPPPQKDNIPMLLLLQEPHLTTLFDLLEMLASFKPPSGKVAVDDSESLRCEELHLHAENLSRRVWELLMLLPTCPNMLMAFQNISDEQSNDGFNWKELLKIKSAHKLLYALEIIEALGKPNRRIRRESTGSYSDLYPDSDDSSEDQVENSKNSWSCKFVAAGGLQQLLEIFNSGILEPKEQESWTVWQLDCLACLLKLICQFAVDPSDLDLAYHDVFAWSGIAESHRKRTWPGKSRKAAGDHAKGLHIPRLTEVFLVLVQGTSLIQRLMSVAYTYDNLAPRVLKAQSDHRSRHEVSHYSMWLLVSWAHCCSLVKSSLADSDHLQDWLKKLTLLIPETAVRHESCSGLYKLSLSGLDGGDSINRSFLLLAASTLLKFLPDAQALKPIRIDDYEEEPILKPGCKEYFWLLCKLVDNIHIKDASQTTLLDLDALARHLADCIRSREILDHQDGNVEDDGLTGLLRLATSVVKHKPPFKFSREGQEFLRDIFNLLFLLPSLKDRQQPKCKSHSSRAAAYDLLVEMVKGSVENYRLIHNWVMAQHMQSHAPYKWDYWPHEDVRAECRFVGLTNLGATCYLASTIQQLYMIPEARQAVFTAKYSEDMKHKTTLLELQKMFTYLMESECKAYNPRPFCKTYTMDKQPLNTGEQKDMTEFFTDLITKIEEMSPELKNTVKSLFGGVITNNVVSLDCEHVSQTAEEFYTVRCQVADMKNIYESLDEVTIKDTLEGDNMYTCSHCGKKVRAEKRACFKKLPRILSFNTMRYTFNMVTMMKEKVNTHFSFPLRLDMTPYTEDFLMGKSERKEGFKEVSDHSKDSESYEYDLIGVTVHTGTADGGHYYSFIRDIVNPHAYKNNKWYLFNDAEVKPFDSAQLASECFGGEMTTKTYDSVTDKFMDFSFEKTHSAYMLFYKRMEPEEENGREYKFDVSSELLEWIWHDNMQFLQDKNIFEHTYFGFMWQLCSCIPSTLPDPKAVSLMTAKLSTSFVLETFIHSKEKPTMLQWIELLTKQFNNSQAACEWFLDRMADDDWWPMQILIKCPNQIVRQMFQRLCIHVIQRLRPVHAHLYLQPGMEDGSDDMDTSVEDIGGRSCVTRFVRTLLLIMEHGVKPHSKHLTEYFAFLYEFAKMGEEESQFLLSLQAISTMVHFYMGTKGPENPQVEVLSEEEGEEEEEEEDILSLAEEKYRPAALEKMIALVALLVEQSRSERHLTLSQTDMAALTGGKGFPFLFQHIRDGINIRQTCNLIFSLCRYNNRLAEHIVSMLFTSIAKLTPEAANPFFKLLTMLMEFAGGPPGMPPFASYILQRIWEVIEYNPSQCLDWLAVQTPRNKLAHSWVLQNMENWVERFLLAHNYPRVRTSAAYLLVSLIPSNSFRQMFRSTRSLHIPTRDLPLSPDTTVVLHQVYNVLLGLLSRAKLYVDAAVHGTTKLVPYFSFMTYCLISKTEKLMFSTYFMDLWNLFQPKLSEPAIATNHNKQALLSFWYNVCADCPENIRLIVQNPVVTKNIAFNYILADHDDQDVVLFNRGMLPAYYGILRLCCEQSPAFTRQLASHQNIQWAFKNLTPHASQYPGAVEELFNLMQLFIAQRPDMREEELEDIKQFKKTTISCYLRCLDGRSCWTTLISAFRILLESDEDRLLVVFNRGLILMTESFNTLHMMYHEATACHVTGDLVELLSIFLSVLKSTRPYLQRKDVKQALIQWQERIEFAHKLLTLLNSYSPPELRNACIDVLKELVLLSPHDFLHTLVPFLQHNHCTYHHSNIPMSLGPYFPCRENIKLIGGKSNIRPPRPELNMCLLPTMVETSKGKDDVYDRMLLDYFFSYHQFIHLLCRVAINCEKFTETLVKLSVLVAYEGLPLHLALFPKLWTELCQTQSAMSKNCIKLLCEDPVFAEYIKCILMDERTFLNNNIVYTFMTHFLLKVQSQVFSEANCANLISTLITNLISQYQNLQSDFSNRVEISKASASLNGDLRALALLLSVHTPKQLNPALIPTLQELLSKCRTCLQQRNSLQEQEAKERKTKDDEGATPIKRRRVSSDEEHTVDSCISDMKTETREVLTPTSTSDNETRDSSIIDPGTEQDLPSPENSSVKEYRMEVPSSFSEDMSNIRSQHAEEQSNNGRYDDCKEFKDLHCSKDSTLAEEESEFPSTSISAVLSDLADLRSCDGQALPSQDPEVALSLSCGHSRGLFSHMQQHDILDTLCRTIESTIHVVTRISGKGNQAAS

Cc1ncc2c(n1)CCN(C(=O)CCl)C2
inactive: USP34 -0.14 | USP36 -0.0392 | USP38 -0.067 | USP39 0.0209 | USP4 -0.35

From the supplement of paper PMC11732987, “Enantioselective OTUD7B fragment discovery through chemoproteomics screening and high-throughput optimisation” (Communications Chemistry, 2025)
